# From PubChem
# IMPase Li cell = IMPase inhibition in cells with lithium potentiation; CHO-M1 cells, IP1 TR-FRET (IP-One), carbachol + lithium; Potency, µM (top dose mostly 59.4 µM), inactives show at the highest dose activity, negative = IMPase inhibition, most hits filed as inhibitors; hit rate 0.35% among 210,000;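 note: IP1 builds up when IMPase is blocked and the TR-FRET signal falls; potency is the fitted concentration of half-maximal effect; plate controls were basal vehicle for no effect and high inhibitor control for full effect; nearly all actives have a fitted effect of over 50% in size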
#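 CHO-M1, 2000 cells/well, 16–30 h culture; cpd + low Li+, 30 min 37C; lysis with d2-IP1/Eu-anti-IP1 Ab, 10 min RT; TR-FRET 665/620 ratio and 620 channel; AC50 via Hill.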
# ALDH1A1 inh = blocks purified human ALDH1A1 activity. P00352. Purified ALDH1A1, NADH fluorescence, propionaldehyde substrate. Potency, µM (titrated, usually from 75.3 µM), without a hit: at the top dose activity, negative = inhibition, most hits filed as inhibitors. hit rate 7.3% among 220,000. AID 1030; active = well fitted inhibition curve with a large enough effect, not every such curve was filed as active; inconclusive = small, poorly fitted or top-dose-only effect, or another doubt; inactive = no such curve, though single readings can be large or run the other way;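 note: potency is the fitted concentration of half-maximal effect; plate controls were no enzyme wells and a reference inhibitor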
# Target sequence (P00352 whole entry, looked up): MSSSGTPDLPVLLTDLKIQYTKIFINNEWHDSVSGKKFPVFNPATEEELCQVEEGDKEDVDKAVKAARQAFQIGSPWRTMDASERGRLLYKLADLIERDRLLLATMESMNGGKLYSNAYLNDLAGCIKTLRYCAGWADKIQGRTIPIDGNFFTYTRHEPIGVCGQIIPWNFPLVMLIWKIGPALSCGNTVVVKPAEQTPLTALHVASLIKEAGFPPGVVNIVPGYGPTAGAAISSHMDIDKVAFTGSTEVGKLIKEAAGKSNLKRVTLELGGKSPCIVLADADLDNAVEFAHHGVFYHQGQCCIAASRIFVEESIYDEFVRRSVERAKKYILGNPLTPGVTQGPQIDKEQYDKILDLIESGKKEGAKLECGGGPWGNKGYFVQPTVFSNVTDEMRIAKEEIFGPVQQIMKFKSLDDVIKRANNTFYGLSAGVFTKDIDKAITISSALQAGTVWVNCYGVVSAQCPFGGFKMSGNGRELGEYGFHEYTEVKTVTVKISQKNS
# IMPase cell inh = IMPase inhibition in cells. CHO-M1 cells, IP1 accumulation, HTRF TR-FRET ratio. inhibition (IP1 accumulation), % at 46.1 µM. 120,000 tested, under 10 active; active = well fitted curve in the direction sought with a large enough effect in the signal ratio, not every such curve was filed as active; inconclusive = small, poorly fitted or top-dose-only effect, or a change in a side signal; inactive = no such curve, though single readings can be large or run the other way; the % refers to the signal ratio;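 note: cells stimulated with carbachol in lithium chloride buffer; plate controls were DMSO basal wells for no effect and reference inhibitor wells for full effect; higher means more IMPase inhibition seen as more IP1 and lower FRET ratio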
# Target sequence (P97697 whole entry, looked up): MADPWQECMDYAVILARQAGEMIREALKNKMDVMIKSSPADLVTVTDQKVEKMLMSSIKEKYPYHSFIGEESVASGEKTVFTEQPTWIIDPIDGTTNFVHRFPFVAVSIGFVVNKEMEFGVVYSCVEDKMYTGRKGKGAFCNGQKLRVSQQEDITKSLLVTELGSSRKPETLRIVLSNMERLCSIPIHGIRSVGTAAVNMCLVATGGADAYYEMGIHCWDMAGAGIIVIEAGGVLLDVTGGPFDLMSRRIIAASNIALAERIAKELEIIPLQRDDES
#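 In this qHTS, compounds (final up to 46 uM) act on CHO-M1 cells that are then activated through the M1 receptor with carbachol, in pH 7.4 buffer containing 50 mM LiCl, for 30 min. IP1 accumulation is quantified by the IP-One immunoassay.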
# HttQ103 aggreg = mutant huntingtin aggregation inhibition; PC12 HttQ103-GFP aggregates, Acumen cytometry, 40 h; Potency, µM (series often up to 46.1 µM), for inactives: at the top dose activity change, negative = inhibition, usual class: inhibitors; AID 1688; hit rate 1.1% among 220,000; note: potency is the fitted concentration of half-maximal effect; % is set by controls: 0 for no effect and ±100 for the full control effect; nearly all actives have a fitted effect of over 60% in size
#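 PC12/HTTQ103-GFP, ecdysone-inducible; teb 100 nM; cpd qHTS titration; GFP aggregates read on laser cytometer, Ex 488/Em 500-530 nm.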
# HPGD inh = inhibitors of human 15-hydroxyprostaglandin dehydrogenase (HPGD); AID 894; purified HPGD, NADH fluorescence kinetic, PGE2 substrate; P15428; hit rate 4.3% among 150,000; Potency, µM, inactives show top-dose activity change, negative = inhibition, usual class: inhibitors; active = well fitted inhibition curve with a large enough effect, not every such curve was filed as active; inconclusive = small, poorly fitted or top-dose-only effect, or another doubt; inactive = no such curve, though single readings can be large or run the other way; note: potency is the fitted concentration of half-maximal effect; % is set by controls: 0 for no effect and ±100 for the full control effect
#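 20 nM HPGD preincubated 15 min at room temperature with compound in 50 mM Tris-HCl pH 8, 0.01% Tween 20. Started with 1 mM NAD+ and 30 uM prostaglandin E2; NADH fluorescence (360/450 nm) read 5 times over 30-s intervals, last minus first.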
# HTT ATP protect = cytoprotection in Huntington HTT-Q103 PC12 cell model. PC12 HTT-Q103 induced, cytoprotection, ATP luminescence, 40 h. Potency, µM (doses to about 56.4 µM), without a hit: cytoprotection (ATP increase), most hits filed as activators. hit rate 0.14% among 230,000. AID 1471; note: potency is the fitted concentration of half-maximal effect; % of control where 0% means no effect; nearly all actives have a fitted effect of over 45% in size
#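 Quantitative HTS on tebufenozide-induced (100 nM) PC12 cells expressing HTTQ103 exon 1–GFP; compounds tested as a concentration series; survival measured via cellular ATP.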
# Numbers without * were called inactive; ? = inconclusive; · = no result given; [ ] = dose if it differs, or a comment. Rows were chosen to be rich in hits. Some 9.4% of all compounds tested hit in one or more screens of this group. Unless noted, calls come from the whole dose curve; as a rule, active = well fitted curve in the direction sought with a large enough effect; inconclusive = small, poorly fitted or top-dose-only effect, or another doubt; inactive = no such curve, though single readings can be large; an effect the other way counts as inactive or inconclusive.
SMILES,IMPase Li cell,ALDH1A1 inh,IMPase cell inh,HttQ103 aggreg,HPGD inh,HTT ATP protect
Cc1ccc(Nc2nnc(C(C)(C)C)c(=O)n2N)cc1,-2%,12%,2,-7%,2%,5%[10 µM]
CC(O)CNC(=O)C1CCN(Cc2ccc(OCc3ccccc3)cc2)CC1 (stereo not drawn),6%[38.3 µM],20µM*,6,14%,-4%,-3%[4.97 µM]
O=C(O)[C@@H](O)[C@@H](O)[C@@H](O[C@H]1O[C@@H](CO)[C@@H](O)[C@@H](O)[C@@H]1O)[C@@H](O)CO,-5%,10%[20.9 µM],3[20.6 µM],·,-1%,-53%[17.1 µM]
CCn1c2ccccc2c2nnc(SCC(=O)Nc3c(C)n(C)n(-c4ccccc4)c3=O)nc21,-9%[38.3 µM],-6%,-1,12%,-9%,-9%
CCCSC1=N/C(=C\c2ccc([N+](=O)[O-])o2)C(=O)S1,10%,14µM*,·,25%,·,-23%
CC1(c2ccccc2)NC(=O)N(CC(=O)NC(=O)NC2CCCC2)C1=O (stereo not drawn),6%[38.3 µM],13µM*,5,19%,-10%,2%[10 µM]
O=C1c2ccccc2C(=O)N1CCCCN(C(=O)c1cc([N+](=O)[O-])ccc1Cl)c1ccc(Cl)cc1,21%,5µM*,6,2%,-15%,6%[10 µM]
COCCn1nnnc1C(c1ccc(OC)cc1OC)N1CCN(c2ccccc2)CC1 (stereo not drawn),42%[38.3 µM],7.9µM*,16,1%,-18%,6%
COc1cc(OC)c(NC(=O)Cn2cccc2)cc1Cl,-5%[38.3 µM],-11%,17,2%,-7%,-4%
CCN(CC)S(=O)(=O)c1cccc(C(=O)N/N=C/c2ccc(OC)c(O)c2)c1,-3%,25µM*,·,25%,-11%,21%[10 µM]
CC1(C)OC(c2ccccc2)=C/C(=C/C=C2C(=O)c3ccccc3C2=O)O1,11%,-15%,·,-6%,·,-20%
COc1cc2c(cc1O)-c1ccccc1CN(C)C2,17%,-13%,·,·,-10%,10%
Oc1cc2c(cc1C(c1ccc(Br)cc1)N1CCCC1)OCO2 (stereo not drawn),6%,2µM*,·,13%[9.22 µM],·,-54%
COc1cc(/C=C2/SC(=O)NC2=O)ccc1Oc1ccc([N+](=O)[O-])cc1[N+](=O)[O-],·,·,·,25%[9.22 µM],·,-17%[10 µM]
C=CCC1C=CC(OC(=O)OCC)C(COC(=O)OCC)O1 (stereo not drawn),·,11%[13.5 µM],·,·,·,-7%[10 µM]
CCOc1ccc(NC(=S)Nc2ccc3nsnc3c2)cc1,-5%,3.5µM*,·,3.5µM*,28µM*,·
CCCCNC(=O)c1ccc2c(SCC(=O)O)c3c(nc2c1)CCCC3,-7%,?,·,14%,13µM*,·
Oc1ccccc1-c1nc(NCc2ccco2)c2ccccc2n1,33%[38.3 µM],-3%,16,-19%,-10%,-22%
CCOC(=O)c1c(/N=C/C2C(=O)CCCC2=O)sc2c1CCCC2,18%,16µM*,·,-1%,·,-19%
COc1ccc(C(NC(=O)N2CC(C)OC(C)C2)C(Cl)(Cl)Cl)cc1F (stereo not drawn),-1%,5%,4,-20%,7%,5%[10 µM]
OCl,3%,4%,·,16%,-14%,?
C[C@H](N)c1nnc(SCC(=O)c2ccc(Cl)cc2)o1,32%[38.3 µM],20µM*,5,1%,-14%,16%
COC(=O)NC(c1ccc(F)cc1)C(C(C)=O)C(=O)OC (stereo not drawn),·,28%[13.5 µM],·,·,·,-9%[10 µM]
COC(=O)c1sccc1NC(=S)N1CCC(C(N)=O)CC1,-6%,-2%,·,-11%,·,-5%
Cc1ccccc1C(=O)Nc1cccc(NC(=S)NC(=O)c2cccs2)c1,-9%[38.3 µM],?,9,0%,-8%,-33%
SMILES,IMPase Li cell,ALDH1A1 inh,IMPase cell inh,HttQ103 aggreg,HPGD inh,HTT ATP protect
COc1ccc(-c2noc(COc3cc(C)ccc3C)n2)cc1OC,·,·,17,·,·,·
CCCOc1cccc(C2c3c(oc4ccccc4c3=O)C(=O)N2c2nncs2)c1 (stereo not drawn),·,·,-6,·,·,·
COc1ccc(Oc2nc3c(c(=O)n(Cc4ccccc4Cl)c(=O)n3C)n2C)cc1,·,·,0,·,·,·
CCCn1c(N)c(C(c2ccc(OC)cc2)N2CCN(c3ccccc3)CC2)c(=O)[nH]c1=O (stereo not drawn),34%[38.3 µM],2.5µM*,8,3%,-19%,-13%
COc1ccccc1Nc1nc(NCc2ccco2)c2ccccc2n1,·,·,·,-23%[9.22 µM],·,-2%[10 µM]
Cc1ccc(S(=O)(=O)NC(C)(C)CSc2nncn2N)cc1,23%[38.3 µM],-8%,1,2.8µM*,-7%,?
CC(=O)c1cccc(Nc2ccc(-c3ccccc3F)nn2)c1,0%,?,·,-6%,·,-71%
COC(=O)C(C)Sc1nc2c(c(=O)n1-c1ccccc1)SCC2 (stereo not drawn),-10%[38.3 µM],3.2µM*,0,14%,-8%,-2%
O=C1O[C@@H]([C@H](O)[C@H](O)[C@H](O)CO)[C@@H](O)[C@@H]1O,5%,-9%[13.5 µM],·,·,-11%,-8%[10 µM]
COC(=O)c1ccc(/C=N/OCC(=O)NC2CCCC(C)C2C)cc1 (stereo not drawn),-1%[38.3 µM],2%,2,7%[9.22 µM],11µM*,-12%
CCN(CC)c1ccc(NC(=O)c2nc3nc(C)cc(C(F)F)n3n2)cc1,99%[38.3 µM],11µM*,?,-12%,22µM*,2%[10 µM]
CCCn1cnc2c(SCC(=O)O)nc(N)nc21,3%,10%[13.5 µM],·,·,-2%,2%[10 µM]
O=C(NCCO)c1cccc2c1C(=O)c1ccccc1-2,0%,20µM*,·,?,-10%,·
CCOn1c(=O)c(-c2cccc3ccccc23)[n+]([O-])c2ccccc21,3%,22µM*,·,-1%[9.22 µM],·,-28%
CC(=O)NCCNc1ncnc2ccc(-c3ccccc3C)cc12,-6%,?,·,·,·,-48%
CN1CCN(c2ncc3nc(-c4ccc(Cl)cc4)c(=O)n(C4CC4)c3n2)CC1,9%,?,·,·,?,17%
O=C(NC1CCCCC1)c1cc([N+](=O)[O-])ccc1N1CCCCC1,7%,13µM*,12,-12%,-7%,-13%[10 µM]
CC=C(/C(=C/C)c1ccc(O)cc1)c1ccc(O)cc1,14%,-9%[20.9 µM],2[20.6 µM],3%[20.6 µM],-17%,-47%[17.1 µM]
CCOC(=O)c1cc(-c2nnc(SCC(=O)Nc3ccc(F)cc3)o2)c(C)nc1C,-7%[38.3 µM],10µM*,12,2%,14µM*,-26%
O=[N+]([O-])c1ccc(/C=N/NC(=S)Nc2ccccc2)o1,-1%,2%,9,2%,25µM*,21%[1.9 µM]
CCNc1ncc2nc(CCc3ccccc3)c(=O)n(CCOC)c2n1,4%,?,·,·,?,-57%
CCn1c(SCc2nc3ccccc3nc2C)nnc1-c1cccs1,4%[38.3 µM],0%,2,-11%,-7%,-10%[10 µM]
CC(C)c1ccc(NC(=O)c2cn(C3CCCCC3)c(=O)c3c2c2ccccc2n3C)cc1,·,·,-1,·,·,·
CSC1=N/C(=C\c2ccc(C)o2)C(=O)S1,22%[38.3 µM],10µM*,8,?,?,3%
O=c1cc(-c2cccc(F)c2)[nH]c2cc(Cl)ccc12,?,1%[120 µM],·,·,-7%,-219%[96.6 µM]
Cn1c(=O)c(=O)n(C)c2cc(S(=O)(=O)Nc3ccc4c(c3)OCCO4)ccc21,25%[38.3 µM],-2%,-5,-16%,25µM*,-6%[1.9 µM]
